Records with an inconclusive call do not appear. Active and inactive are the calls of the source. Calls follow the shape of the dose curve; as a rule, active = well fitted cell-killing curve with a large enough effect in the repeat runs; inconclusive = weak or mixed curves, or effect the other way; inactive = no such curve, though single readings can be large or run the other way.
Assay: qHTS assay for small molecule activators of the heat shock response signaling pathway - cell viability counter screen (AID 743209); also: nearly all actives have a fitted effect of over 50% in size
Conditions: HSE-bla HeLa viability, CellTiter-Glo luminescence, 5 h; series mostly up to 62.6 µM; activity change, negative = cytotoxicity: at the top concentration
From the text: U.S. Tox21 Program National Center for Advancing Translational Sciences [NCATS] NIH Chemical Genomics Center [NCGC] U.S. Environmental Protection Agency [EPA] National Institutes of Environmental Health Sciences [NIEHS] National Toxicology Program [NTP] U.S. Food and Drug Administration [FDA] Tox21 Assay Overview: Various chemicals, environmental and physiological stress conditions may lead to the activation of heat shock response/ unfolded protein response (HSR/UPR). There are three heat shock transcription factors (HSFs) (HSF-1, -2, and -4) mediating transcriptional regulation of the human HSR. To identify the compounds that activate HSR signaling, HSE-bla HeLa cell line (Invitrogen, Carlsbad, CA, USA) containing a beta-lactamase reporter gene under the control of the heat shock response elements was used to screen Tox21 10K compound library. The cytotoxicity of the Tox21 compound library against the HSE-bla HeLa cell line was tested in parallel by measuring the cell viability using CellTiter-Glo assay (Promega, Madison, WI) in the same wells.
Tox21 Assay Protocol Summary: The CellSensor HSE-bla HeLa cells (Invitrogen, Carlsbad, CA, USA) were dispensed at 1500 cells/6uL/well into 1536-well black wall/clear bottom plates using a Multidrop combi (Thermo Fisher Scientific, Waltham, MA) dispenser. After the assay plates were incubated at 37 C and 5% CO2 overnight, 23 nL of compounds dissolved in DMSO, positive controls or DMSO only was transferred to the assay plate by a Pintool station (Kalypsys, San Diego, CA). The plates were incubated at 37 C for 5 h. After 1 uL of LiveBLAzerTM B/G FRET substrate was added using a Flying Reagent Dispenser (FRD, Beckman Coulter, Indianapolis, IN, USA), the plates were incubated at room temperature for 2.5 h, and fluorescence intensity was measured by an Envision plate reader (PerkinElmer, Shelton, CT). For cell viability readout that measures cytotoxicity, 3 ul/well of CellTiter-Glo reagent was added into the assay plates using a FRD. After 30 min incubation at room temperature, the luminescence intensity in the plates was measured using a ViewLux (PerkinElmer) plate reader.
% is scaled to controls: 0 for no effect and ±100 for the full control effect; potency is read from the fitted curve at half-maximal effect.

**Q.** With `CCSC(=O)N(CC)CC` as the compound, how does the “activity change, negative = cytotoxicity” value read?
**A.** -12.5% (inactive)

**Q.** With `Cc1ccc2c(c1)CCCN2` as the compound, how does the “activity change, negative = cytotoxicity” value read?
**A.** 0.348% (inactive)

**Q.** Which “activity change, negative = cytotoxicity” value does the source give for `CCCCCC` here?
**A.** -0.454% (inactive)

**Q.** With `CNC1CCCN(c2c(F)cc3c(=O)c(C(=O)O)cn(C4CC4)c3c2OC)C1` (stereo not given) as the compound, how does the “activity change, negative = cytotoxicity” value read?
**A.** 8.59% (inactive)

**Q.** For `CC(=O)N[C@@H](Cc1ccc(O)cc1)C(=O)O`, which “activity change, negative = cytotoxicity” value is on record?
**A.** -7.89% (inactive)

**Q.** For `CC(C)CC(O)CC(C)C`, which “activity change, negative = cytotoxicity” value is on record?
**A.** 0.672% (inactive)

**Q.** For `CCOc1ncc(F)c(=O)[nH]1`, which “activity change, negative = cytotoxicity” value is on record?
**A.** -0.705% (inactive)

**Q.** Which “activity change, negative = cytotoxicity” value does the source give for `CCCCCCC(O)CCCCCCCCCCC(=O)OC` (stereo not given) here?
**A.** 7.69% (inactive)

**Q.** With `CCOC(=O)C(C)O` (stereo not given) as the compound, how does the “activity change, negative = cytotoxicity” value read?
**A.** 26.5% [at 81.1 µM] (inactive)

**Q.** Which “activity change, negative = cytotoxicity” value does the source give for `CC(C)C(=O)OCCOc1ccccc1` here?
**A.** 2.46% (inactive)

**Q.** For `Cc1c[nH]c2ccccc12`, which “activity change, negative = cytotoxicity” value is on record?
**A.** -23.4% (inactive)

**Q.** Which “activity change, negative = cytotoxicity” value does the source give for `O=C(O)c1cccc(C[C@@H]2COc3ccc(OCc4nc5cc(F)ccc5s4)cc3[C@@H]2O)c1` here?
**A.** 3.32% (inactive)

**Q.** Which “activity change, negative = cytotoxicity” value does the source give for `C[C@H](CS)C(=O)N1CCC[C@H]1C(=O)O` here?
**A.** 14.8% (inactive)

**Q.** For `O=C(O)CO`, which “activity change, negative = cytotoxicity” value is on record?
**A.** -2.8% (inactive)

**Q.** Which “activity change, negative = cytotoxicity” value does the source give for `CC(=O)Oc1cccc(O)c1` here?
**A.** 2.69% (inactive)

**Q.** Which “activity change, negative = cytotoxicity” value does the source give for `CNCc1ccc(NC(=O)c2c[nH]c3c2C(=O)CCC3)cc1` here?
**A.** 1.35% (inactive)

**Q.** With `CNS(=O)(=O)c1cc(C(=O)N2CCC(CCN3C4CCC3CC(n3c(C)nc5ccccc53)C4)(c3cccc(F)c3)CC2)c(Cl)cc1F` (stereo not given) as the compound, how does the “activity change, negative = cytotoxicity” value read?
**A.** -3.7% (inactive)

**Q.** For `O=C1c2ccccc2C(=O)c2c(O)ccc(O)c21`, which “activity change, negative = cytotoxicity” value is on record?
**A.** 1.54% (inactive)

**Q.** Which “activity change, negative = cytotoxicity” value does the source give for `NC(=O)c1ccccc1[N+](=O)[O-]` here?
**A.** 3.83% [at 81.1 µM] (inactive)

**Q.** With `CCCCCCCCCCCCCOS(=O)(=O)O` as the compound, how does the “activity change, negative = cytotoxicity” value read?
**A.** -18.6% (inactive)

**Q.** With `O=[N+]([O-])c1ccc2ncccc2c1` as the compound, how does the “activity change, negative = cytotoxicity” value read?
**A.** -3.8% (inactive)

**Q.** For `CC(=O)OC(C)C[N+](C)(C)C` (stereo not given), which “activity change, negative = cytotoxicity” value is on record?
**A.** 1.16% (inactive)

**Q.** With `CC(C)N(C)C` as the compound, how does the “activity change, negative = cytotoxicity” value read?
**A.** 8.54% (inactive)

**Q.** With `CC1CCCC(=O)C1=O` (stereo not given) as the compound, how does the “activity change, negative = cytotoxicity” value read?
**A.** 1.08% (inactive)

**Q.** For `COC(=O)C1=C(C)NC(C)=C(C(=O)OC(C)(C)CN(C)CCC(c2ccccc2)c2ccccc2)C1c1cccc([N+](=O)[O-])c1` (stereo not given), which “activity change, negative = cytotoxicity” value is on record?
**A.** -8.84% (inactive)

**Q.** With `COC(=O)CC(C(C)=O)C(=O)OC` (stereo not given) as the compound, how does the “activity change, negative = cytotoxicity” value read?
**A.** 0.0719% (inactive)

**Q.** Which “activity change, negative = cytotoxicity” value does the source give for `Nc1ccc(NC(=O)c2ccc(N)cc2)cc1` here?
**A.** -1.75% (inactive)

**Q.** With `O=c1[nH][nH]c(=O)c2cc([N+](=O)[O-])ccc12` as the compound, how does the “activity change, negative = cytotoxicity” value read?
**A.** -5.52% [at 81.1 µM] (inactive)

**Q.** With `COc1ccc2nc(S(=O)Cc3ncc(C)c(OC)c3C)[nH]c2c1` (stereo not given) as the compound, how does the Potency read?
**A.** inactive

**Q.** For `N[C@@H](Cc1cc(I)c(O)c(I)c1)C(=O)O`, which “activity change, negative = cytotoxicity” value is on record?
**A.** 0.654% (inactive)

**Q.** With `C=CC(=O)O` as the compound, how does the “activity change, negative = cytotoxicity” value read?
**A.** 2.8% (inactive)

**Q.** For `CCCCCCCC/C=C\CCCCCCCC(=O)OCCO`, which Potency is on record?
**A.** 64.9 µM (active)

**Q.** Which “activity change, negative = cytotoxicity” value does the source give for `Cc1ccc2nc(N)[nH]c(=O)c2c1Sc1ccncc1` here?
**A.** 1.41% (inactive)

**Q.** With `COc1cc(OC)c2ccc(=O)oc2c1` as the compound, how does the “activity change, negative = cytotoxicity” value read?
**A.** -9.04% (inactive)

**Q.** For `O=C(O)CCC(=O)OC[C@@H](NC(=O)C(Cl)Cl)[C@H](O)c1ccc([N+](=O)[O-])cc1`, which “activity change, negative = cytotoxicity” value is on record?
**A.** -6.36% (inactive)

**Q.** Which “activity change, negative = cytotoxicity” value does the source give for `CCCOC(=O)c1c(Cl)c(Cl)c(Cl)c(Cl)c1C(=O)OCCC` here?
**A.** 2.15% (inactive)

**Q.** For `CCOC(=O)c1ccc(NC(=O)CN2CCCCC2)cc1`, which “activity change, negative = cytotoxicity” value is on record?
**A.** -7.03% (inactive)

**Q.** For `c1ccc(CCCc2ccncc2)cc1`, which “activity change, negative = cytotoxicity” value is on record?
**A.** -8.05% (inactive)

**Q.** With `CC(=O)OCC(C)C` as the compound, how does the “activity change, negative = cytotoxicity” value read?
**A.** -3.88% (inactive)

**Q.** For `CC1CCc2nccnc21` (stereo not given), which “activity change, negative = cytotoxicity” value is on record?
**A.** -3.92% (inactive)

— PubChem BioAssay (Tox21)
